Our source for the Potency, outcome and max response values is PubChem BioAssay (NCATS).

Records with an inconclusive call do not appear. A call without a number means that no potency is given here. A number with no mark means an inactive call. Calls of active or inactive are those of the source. The call rests on the fitted dose curve; in most records, active means well fitted inhibition curve with a large enough effect; inconclusive means small, poorly fitted or top-dose-only effect; inactive means flat fitted curve, though single readings scatter.
Potency means the concentration at half of the fitted maximal effect.

This experiment concerns HaCat. The experiment can be described thus: Cytotoxic Profiling of Annotated Libraries Using Quantitative High-Throughput Screening (AID 1296008). Further: nearly all actives have a fitted effect of over 60% in size. Particulars: Five cell lines viability, CellTiter-Glo ATP luminescence, 48-72 h; max response: hits give low values. The method in brief:
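Cytotoxicity was measured as CellTiter-Glo ATP luminescence, read after 10 min at room temperature. Compound treatment of the cells lasted 48 or 72 hr at 37 degrees Celsius in a qHTS format.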
For orientation: In ATP-based viability assays light output follows the ATP content of the culture.
In the case of `C=C1[C@@H](OC(C)=O)CC[C@@]2(C)[C@@H](OC(C)=O)[C@H](OC(C)=O)C3=C(C)C[C@H](OC(=O)C(C)CC)[C@@H]([C@@H](OC(C)=O)[C@H]12)C3(C)C` (stereo partly specified), the Potency was 1.93 µM (active).
For `S=C(c1ccc(-c2ccc(Cl)c(Cl)c2)o1)N1CCCCC1`, the call was inactive.
Same read-out and setting: the entry for `CC(CCC1(O)OC2CC3C4CC=C5C[C@@H](O[C@@H]6O[C@H](CO)[C@@H](O[C@@H]7O[C@@H](C)[C@H](O)[C@@H](O)[C@H]7O)[C@H](O)[C@H]6O[C@@H]6O[C@@H](C)[C@H](O)[C@@H](O)[C@H]6O)CC[C@]5(C)C4CC[C@]3(C)[C@@]2(O)[C@@H]1C)CO[C@@H]1O[C@H](CO)[C@@H](O)[C@H](O)[C@H]1O` (stereo partly specified) is “inactive”; for `Cc1ccc(N2CCN(S(=O)(=O)N3CCCCC3)CC2)c(C)c1` it is “inactive”; for `O=C(Nc1ncc([N+](=O)[O-])s1)c1ccccc1O` it is “inactive”.
Still for that read-out and setting: the entry for `O=C(NCc1cccs1)c1cc2nc(-c3ccco3)cc(C(F)(F)Cl)n2n1` is “inactive”; for `COc1ccc(-n2c(SCCCN3C(=O)c4cccc5cccc(c45)C3=O)nnc2-c2ccncc2)cc1` it is “inactive”.
As to `COc1cc(F)c(F)c(Nc2ccc(I)cc2F)c1NS(=O)(=O)C1(CC(O)CO)CC1` (stereo unspecified), the Potency was 14.6 µM (active).
In the case of `Nc1nc(OCc2cc(Br)cs2)c2[nH]cnc2n1`, the max response was -1.07%.
For the compound `O=C(NCc1ccccc1)c1ccc2c(=O)n(-c3cccc(C(F)(F)F)c3)c(=S)[nH]c2c1`, the max response is -51.3%.
Regarding `O=C(Nc1ccc(C(F)(F)F)cn1)N1CCN(c2ncccc2C(F)(F)F)CC1`, the outcome was inactive.
With `C=C1C(=O)OC2C1CCC1(C)C(O)CC=C(C)C21` (stereo unspecified), the call was inactive.
Consider `CN1CCN(S(=O)(=O)c2ccc(-c3cnc(N)c(C(=O)Nc4cccnc4)n3)cc2)CC1`, for which the max response was -21.1%.
On the same count and under the same terms, the figure for `NC(=O)c1nc(Nc2ccccc2)sc1NC(=O)C1CCCCC1` is -27.5%.
With `Cc1ccnc(NC(=O)C(C)c2cccc(C(=O)c3ccccc3)c2)c1` (stereo unspecified), the outcome was inactive.
Same read-out and setting: the entry for `Cc1nc(C#Cc2ccnc(Cl)c2)c(C)n1-c1ccc(OC(F)(F)F)cc1` is “inactive”.
As for `O=C(NCCCCCCCCNC(=O)C(Cl)Cl)C(Cl)Cl`, the max response was -4.24%.
In the case of `C=C1C(=O)O[C@@H]2C=C(COC(C)=O)CC/C=C(\CO)CC[C@@H]12`, the compound was called inactive.
As to `CCC(=O)N1CCOc2c(cc(-c3ccc(OC)c(OC)c3)cc2OC[C@H]2CCCN(C)C2)C1`, the max response was 3.21%.
On to `Cc1ccc(-c2cn3c4c(sc3n2)CCCC4)cc1`, for which the outcome was inactive.
The same measure, in the same setting: under `C=C1C(=O)OC2C1CCC1(C)C(O)CCC(=C)C21` (stereo unspecified) stands “inactive”.
For the compound `C=C1/C(=C/C=C2\CCC[C@]3(C)[C@@H]([C@H](C)CC[C@@H](O)C(C)(C)O)CC[C@@H]23)C[C@@H](O)C[C@@H]1O`, the max response is -0.344%.
On the same count and under the same terms, under `O=C([C@@H]1CCCN(c2ccc3[nH]c(C4(n5cc(Cl)cn5)CC4)nc3n2)C1)N1CCCC1` stands -7.93%.
With `O=S(=O)(Nc1ccccc1N1CCCCC1)c1ccc(Cl)s1`, the max response was -19.5%.
Same read-out and setting: under `CCCCOc1ccc(S(=O)(=O)n2c(C)nc3ccccc32)cc1` stands 3.36%; under `C=C1C(=O)O[C@@H]2[C@H]1CCC(C)=C(CCC(=O)O)[C@@]2(C)O`, 2.79%.
On to `C=CCc1ccc(OC(C)Cc2ccc(OC)c(OC)c2)c(OC)c1` (stereo unspecified), for which the result was inactive.
As to `COc1cc(N2CCOCC2)ccc1NC(=O)c1csc(-c2cccnc2)n1`, the max response is -49.6%.
In the case of `C=CC(=O)N1CCCN(c2cc(NCCC(=O)O)nc(-c3ccccn3)n2)CC1`, the call was inactive.
Still for that read-out and setting: the entry for `CC1(C)CC[C@]2(C(=O)O[C@@H]3O[C@H](CO)[C@@H](O)[C@H](O)[C@H]3O)CC[C@]3(C)C(=CCC4[C@@]5(C)CC[C@H](O[C@@H]6O[C@H](C(=O)O)[C@H](O)[C@H](O)[C@H]6O)C(C)(C)C5CC[C@]43C)[C@@H]2C1` (stereo partly specified) is “inactive”.
Consider `CC(C)c1ccc(-c2cc(=O)c3ccccc3o2)cc1`, for which the max response was -4.45%.
Same read-out and setting: under `CC1CCC(=O)CC(SCC(O)C(=O)O)CCC(=O)O1` (stereo unspecified) stands -8.22%.
As for `CC(=O)OC1CC2(C)C(CCC(C)C23Cc2c(O)cc(CO)c(C=O)c2O3)C(C)(C)C1O` (stereo unspecified), the call was inactive.
On to `O=C(Nc1cnc(Cl)nc1)c1ccc(F)c(F)c1`, for which the compound was called inactive.
Regarding `COC1CCN(C(=O)c2cc(Cc3n[nH]c(=O)c4ccccc34)ccc2F)CC1`, the max response was 1.07%.
On the same count and under the same terms, under `COc1nc2ccc(Br)cc2cc1[C@@H](c1ccccc1)[C@@](O)(CCN(C)C)c1cccc2ccccc12` stands -2.21%.
